# What was measured:
# Experiment in all cases: DAPPL (digital affinity profiling via proximity ligation, sequencing); 10 mM Tris-HCl pH 7.5, 50 mM NaCl, 1 mM DTT, 4% glycerol, room temperature, 30 min; GST-TFs on glutathione beads, 16-mer random dsDNA library, 0.1% formaldehyde crosslink after washing; high values mean tight binding
# FEV = biological target: T1, FEV (Homo sapiens, UniProt Q99581 1-238); settings: protein: recombinant; tags: N-terminal GST; dsDNA, one strand shown
# T1 sequence: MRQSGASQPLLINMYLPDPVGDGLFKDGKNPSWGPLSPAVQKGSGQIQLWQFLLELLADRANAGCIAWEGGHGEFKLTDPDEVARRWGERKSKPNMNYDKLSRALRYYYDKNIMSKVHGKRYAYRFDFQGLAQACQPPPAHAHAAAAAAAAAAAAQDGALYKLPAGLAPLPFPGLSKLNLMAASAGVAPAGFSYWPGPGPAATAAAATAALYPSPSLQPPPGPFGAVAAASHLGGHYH
# Procedure, shortened: (§1)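 In yeast, human transcription factors were expressed with a GST fusion, then pulled down on glutathione beads and given DNA barcodes. Pooled with a tag-only sample, they were exposed to 200 nmole of a 16-mer random double-stranded DNA library (Tris/NaCl/DTT/glycerol buffer, room temperature, 30 min), washed, crosslinked with 0.1% formaldehyde, proximity-ligated using BsaI/T4 ligase for 1 h at 37 °C, PCR-amplified and read on an Illumina NextSeq500. Each hexamer's frequency of reads for a factor, divided by the matching frequency for the tag-only sample, gives the binding signal.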
# ETV5 = ETV5 (Homo sapiens, UniProt P41161 1-510); settings: protein: recombinant; tags: N-terminal GST; dsDNA, one strand shown
# ETV5, sequence (P41161 whole entry): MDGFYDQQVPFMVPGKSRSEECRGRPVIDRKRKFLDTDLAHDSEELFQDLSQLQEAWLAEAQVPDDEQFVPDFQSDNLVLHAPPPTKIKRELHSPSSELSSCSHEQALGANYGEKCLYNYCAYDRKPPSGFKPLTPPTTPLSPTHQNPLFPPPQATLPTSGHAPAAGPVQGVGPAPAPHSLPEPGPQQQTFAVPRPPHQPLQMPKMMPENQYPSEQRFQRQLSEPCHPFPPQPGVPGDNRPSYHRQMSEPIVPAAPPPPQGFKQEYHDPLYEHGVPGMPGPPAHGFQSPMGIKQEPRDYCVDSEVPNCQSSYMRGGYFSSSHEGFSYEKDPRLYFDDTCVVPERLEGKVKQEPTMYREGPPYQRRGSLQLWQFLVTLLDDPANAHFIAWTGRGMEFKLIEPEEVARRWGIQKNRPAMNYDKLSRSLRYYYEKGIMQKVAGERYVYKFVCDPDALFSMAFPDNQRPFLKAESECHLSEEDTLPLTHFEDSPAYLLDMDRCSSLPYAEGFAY
# Procedure, shortened: as §1
# HSF1 = HSF1 (Homo sapiens, UniProt Q00613 1-529); settings: protein: recombinant; tags: N-terminal GST; chain copies: 3; dsDNA, one strand shown
# HSF1, sequence (Q00613 whole entry): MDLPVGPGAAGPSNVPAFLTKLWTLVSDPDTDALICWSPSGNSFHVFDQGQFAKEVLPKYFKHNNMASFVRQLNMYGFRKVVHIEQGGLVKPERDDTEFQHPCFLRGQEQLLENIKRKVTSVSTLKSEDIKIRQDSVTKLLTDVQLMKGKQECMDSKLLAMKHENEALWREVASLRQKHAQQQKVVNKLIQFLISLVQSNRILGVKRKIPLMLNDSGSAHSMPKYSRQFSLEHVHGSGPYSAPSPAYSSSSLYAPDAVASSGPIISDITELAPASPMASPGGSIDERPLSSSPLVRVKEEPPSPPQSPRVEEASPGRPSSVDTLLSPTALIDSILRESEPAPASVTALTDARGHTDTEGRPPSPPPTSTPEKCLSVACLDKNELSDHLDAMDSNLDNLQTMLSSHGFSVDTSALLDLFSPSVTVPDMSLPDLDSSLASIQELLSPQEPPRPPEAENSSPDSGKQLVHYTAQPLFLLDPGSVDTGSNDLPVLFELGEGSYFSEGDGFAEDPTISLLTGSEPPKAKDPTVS
# Procedure, shortened: as §1
# SPIC = biological target: T2, SPIC (Homo sapiens, UniProt Q8N5J4 1-248); settings: protein: recombinant; tags: N-terminal GST; dsDNA, one strand shown
# T2 sequence: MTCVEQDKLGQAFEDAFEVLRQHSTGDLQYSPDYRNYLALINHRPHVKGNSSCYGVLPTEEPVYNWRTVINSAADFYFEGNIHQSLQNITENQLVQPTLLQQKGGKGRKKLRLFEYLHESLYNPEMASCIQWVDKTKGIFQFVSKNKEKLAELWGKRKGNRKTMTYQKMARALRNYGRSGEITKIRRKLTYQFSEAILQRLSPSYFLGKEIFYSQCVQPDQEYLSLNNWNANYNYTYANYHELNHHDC
# Procedure, shortened: as §1
# ELF4 = ELF4 (Homo sapiens, UniProt Q99607 1-663); settings: protein: recombinant; tags: N-terminal GST; dsDNA, one strand shown
# ELF4, sequence (Q99607 whole entry): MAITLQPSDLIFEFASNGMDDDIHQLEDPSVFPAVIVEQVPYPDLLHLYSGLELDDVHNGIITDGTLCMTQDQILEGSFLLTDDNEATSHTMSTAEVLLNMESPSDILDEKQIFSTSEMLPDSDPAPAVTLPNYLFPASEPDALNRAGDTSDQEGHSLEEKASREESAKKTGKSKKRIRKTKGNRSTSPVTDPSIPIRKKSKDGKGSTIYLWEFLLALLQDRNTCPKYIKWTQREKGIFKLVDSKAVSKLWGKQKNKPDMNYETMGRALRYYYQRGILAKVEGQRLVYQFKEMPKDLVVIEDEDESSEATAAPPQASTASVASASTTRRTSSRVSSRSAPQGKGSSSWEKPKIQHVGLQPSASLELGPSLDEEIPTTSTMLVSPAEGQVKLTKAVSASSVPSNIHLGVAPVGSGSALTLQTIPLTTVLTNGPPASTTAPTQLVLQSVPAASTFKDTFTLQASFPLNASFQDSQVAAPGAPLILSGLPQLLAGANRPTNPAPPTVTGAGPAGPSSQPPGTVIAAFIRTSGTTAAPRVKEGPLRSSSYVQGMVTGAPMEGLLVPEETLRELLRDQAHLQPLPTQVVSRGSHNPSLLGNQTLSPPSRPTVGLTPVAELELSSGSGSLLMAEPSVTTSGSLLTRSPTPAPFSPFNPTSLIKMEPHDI
# Procedure, shortened: as §1
# ELK4 = biological target: T3, ELK4 (Homo sapiens, UniProt P28324-2 1-405); settings: protein: recombinant; tags: N-terminal GST; dsDNA, one strand shown
# T3 sequence: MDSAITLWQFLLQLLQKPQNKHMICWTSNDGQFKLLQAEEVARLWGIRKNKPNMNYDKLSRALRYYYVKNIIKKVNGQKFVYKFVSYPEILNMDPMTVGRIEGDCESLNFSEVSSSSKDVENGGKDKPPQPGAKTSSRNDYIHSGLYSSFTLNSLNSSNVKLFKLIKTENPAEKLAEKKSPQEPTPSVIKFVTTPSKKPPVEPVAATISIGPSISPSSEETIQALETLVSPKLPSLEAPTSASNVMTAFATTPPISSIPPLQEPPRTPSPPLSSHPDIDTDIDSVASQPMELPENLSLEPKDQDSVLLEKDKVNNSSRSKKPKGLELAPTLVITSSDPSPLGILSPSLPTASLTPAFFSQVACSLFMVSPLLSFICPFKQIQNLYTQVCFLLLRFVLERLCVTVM
# Procedure, shortened: as §1
# ETV2 = biological target: T4, ETV2 (Homo sapiens, UniProt O00321 1-342); settings: protein: recombinant; tags: N-terminal GST; dsDNA, one strand shown
# T4 sequence: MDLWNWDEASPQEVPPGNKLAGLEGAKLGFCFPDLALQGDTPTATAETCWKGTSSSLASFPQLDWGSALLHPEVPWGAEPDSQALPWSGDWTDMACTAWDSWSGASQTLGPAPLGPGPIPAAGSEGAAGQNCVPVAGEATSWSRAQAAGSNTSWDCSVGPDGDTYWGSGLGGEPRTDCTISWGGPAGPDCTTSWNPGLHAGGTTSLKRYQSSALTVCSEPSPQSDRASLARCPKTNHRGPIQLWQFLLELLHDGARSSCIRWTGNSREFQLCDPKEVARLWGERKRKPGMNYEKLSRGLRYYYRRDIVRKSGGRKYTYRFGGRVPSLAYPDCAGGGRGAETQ
# Procedure, shortened: as §1
# ELF3 = biological target: T5, ELF3 (Homo sapiens, UniProt P78545 1-371); settings: protein: recombinant; tags: N-terminal GST; dsDNA, one strand shown
# T5 sequence: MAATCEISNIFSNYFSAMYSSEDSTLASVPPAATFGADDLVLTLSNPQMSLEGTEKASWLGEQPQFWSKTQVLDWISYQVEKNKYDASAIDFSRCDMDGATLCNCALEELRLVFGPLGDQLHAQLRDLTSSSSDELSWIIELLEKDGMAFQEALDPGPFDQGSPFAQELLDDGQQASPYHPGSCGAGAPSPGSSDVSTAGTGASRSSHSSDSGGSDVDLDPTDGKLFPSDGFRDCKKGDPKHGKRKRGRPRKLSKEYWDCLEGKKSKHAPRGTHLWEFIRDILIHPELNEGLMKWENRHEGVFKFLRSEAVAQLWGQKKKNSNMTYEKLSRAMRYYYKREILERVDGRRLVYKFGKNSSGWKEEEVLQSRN
# Procedure, shortened: as §1
# CRX = CRX (Homo sapiens, UniProt O43186 1-299); settings: protein: recombinant; tags: N-terminal GST; dsDNA, one strand shown
# CRX, sequence (O43186 whole entry): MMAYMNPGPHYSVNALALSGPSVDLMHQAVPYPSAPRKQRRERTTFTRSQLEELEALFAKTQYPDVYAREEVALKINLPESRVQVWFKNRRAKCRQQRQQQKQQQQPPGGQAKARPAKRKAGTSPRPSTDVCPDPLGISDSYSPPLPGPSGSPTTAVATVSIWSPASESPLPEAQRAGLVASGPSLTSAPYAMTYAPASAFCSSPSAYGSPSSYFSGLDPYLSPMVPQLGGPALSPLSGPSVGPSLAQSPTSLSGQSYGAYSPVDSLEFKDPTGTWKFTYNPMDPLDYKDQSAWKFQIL
# Procedure, shortened: as §1
# ETV1 = ETV1 (Homo sapiens, UniProt P50549 1-477); settings: protein: recombinant; tags: N-terminal GST; dsDNA, one strand shown
# ETV1, sequence (P50549 whole entry): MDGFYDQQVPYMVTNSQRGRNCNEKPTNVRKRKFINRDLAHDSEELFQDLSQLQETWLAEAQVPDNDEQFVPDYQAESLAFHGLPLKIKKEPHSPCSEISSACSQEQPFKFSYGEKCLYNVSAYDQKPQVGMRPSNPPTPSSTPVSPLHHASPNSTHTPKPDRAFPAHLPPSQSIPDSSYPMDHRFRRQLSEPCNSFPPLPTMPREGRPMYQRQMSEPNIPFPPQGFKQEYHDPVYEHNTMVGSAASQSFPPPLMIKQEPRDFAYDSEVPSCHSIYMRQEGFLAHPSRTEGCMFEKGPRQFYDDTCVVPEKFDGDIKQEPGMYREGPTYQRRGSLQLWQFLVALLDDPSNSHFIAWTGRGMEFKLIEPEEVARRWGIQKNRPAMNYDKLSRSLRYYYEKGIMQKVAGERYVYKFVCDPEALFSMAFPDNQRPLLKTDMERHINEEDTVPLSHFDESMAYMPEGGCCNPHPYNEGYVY
# Procedure, shortened: as §1
# ERF = biological target: T6, ERF (Homo sapiens, UniProt P50548 1-548); settings: protein: recombinant; tags: N-terminal GST; dsDNA, one strand shown
# T6 sequence: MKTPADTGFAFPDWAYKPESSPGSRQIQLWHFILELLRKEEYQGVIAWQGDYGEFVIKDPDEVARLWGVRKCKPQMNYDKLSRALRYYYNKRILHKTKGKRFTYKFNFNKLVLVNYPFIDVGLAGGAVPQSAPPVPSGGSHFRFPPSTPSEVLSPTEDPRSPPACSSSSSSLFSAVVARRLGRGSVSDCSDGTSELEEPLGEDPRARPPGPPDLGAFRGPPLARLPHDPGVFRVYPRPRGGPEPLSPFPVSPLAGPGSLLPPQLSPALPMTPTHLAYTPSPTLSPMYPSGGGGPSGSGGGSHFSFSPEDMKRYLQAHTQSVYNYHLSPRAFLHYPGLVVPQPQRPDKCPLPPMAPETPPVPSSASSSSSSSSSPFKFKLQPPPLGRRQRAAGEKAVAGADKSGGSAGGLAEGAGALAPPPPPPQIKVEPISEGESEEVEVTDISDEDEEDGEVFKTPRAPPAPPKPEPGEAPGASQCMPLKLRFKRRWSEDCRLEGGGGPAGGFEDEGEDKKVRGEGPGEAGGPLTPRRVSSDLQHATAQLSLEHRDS
# Procedure, shortened: as §1
# ETV3L = biological target: T7, ETV3L (Homo sapiens, UniProt Q6ZN32 1-361); settings: protein: recombinant; tags: N-terminal GST; dsDNA, one strand shown
# T7 sequence: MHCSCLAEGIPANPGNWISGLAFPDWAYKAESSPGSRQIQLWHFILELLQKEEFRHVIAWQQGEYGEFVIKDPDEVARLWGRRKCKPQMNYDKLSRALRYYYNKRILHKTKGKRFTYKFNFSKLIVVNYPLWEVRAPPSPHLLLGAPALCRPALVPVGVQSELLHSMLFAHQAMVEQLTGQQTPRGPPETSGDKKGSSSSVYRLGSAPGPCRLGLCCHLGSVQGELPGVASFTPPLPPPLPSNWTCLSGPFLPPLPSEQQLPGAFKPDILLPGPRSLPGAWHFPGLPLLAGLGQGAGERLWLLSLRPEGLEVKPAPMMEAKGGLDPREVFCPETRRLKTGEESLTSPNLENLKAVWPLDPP
# Procedure, shortened: as §1
# ETS2 = biological target: T8, ETS2 (Homo sapiens, UniProt P15036 1-469); settings: protein: recombinant; tags: N-terminal GST; dsDNA, one strand shown
# T8 sequence: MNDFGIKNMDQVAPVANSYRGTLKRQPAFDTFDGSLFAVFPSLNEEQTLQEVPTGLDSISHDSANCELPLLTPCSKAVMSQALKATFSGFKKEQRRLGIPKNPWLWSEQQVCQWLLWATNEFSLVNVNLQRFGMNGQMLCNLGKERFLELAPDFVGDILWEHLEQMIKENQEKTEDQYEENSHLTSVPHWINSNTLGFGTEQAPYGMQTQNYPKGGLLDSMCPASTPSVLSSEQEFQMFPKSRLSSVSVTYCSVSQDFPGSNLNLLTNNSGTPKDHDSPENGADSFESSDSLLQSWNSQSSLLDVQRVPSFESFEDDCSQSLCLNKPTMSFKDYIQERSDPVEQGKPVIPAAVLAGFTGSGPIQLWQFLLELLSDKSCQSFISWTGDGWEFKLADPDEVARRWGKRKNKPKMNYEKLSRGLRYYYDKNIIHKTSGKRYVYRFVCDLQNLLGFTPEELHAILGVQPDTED
# Procedure, shortened: as §1
# SPDEF = biological target: T9, SPDEF (Homo sapiens, UniProt O95238 1-335); settings: protein: recombinant; tags: N-terminal GST; dsDNA, one strand shown
# T9 sequence: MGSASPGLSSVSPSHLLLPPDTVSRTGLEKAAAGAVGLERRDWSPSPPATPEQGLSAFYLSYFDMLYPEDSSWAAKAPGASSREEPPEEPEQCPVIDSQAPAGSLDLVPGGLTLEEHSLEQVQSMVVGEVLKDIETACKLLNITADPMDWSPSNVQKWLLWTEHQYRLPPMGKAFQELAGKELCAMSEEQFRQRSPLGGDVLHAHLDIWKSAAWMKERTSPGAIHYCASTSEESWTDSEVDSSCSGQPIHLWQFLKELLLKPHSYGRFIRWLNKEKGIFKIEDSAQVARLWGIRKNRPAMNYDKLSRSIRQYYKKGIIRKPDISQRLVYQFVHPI
# Procedure, shortened: as §1
# ETV7 = biological target: T10, ETV7 (Homo sapiens, UniProt Q9Y603 1-341); settings: protein: recombinant; tags: N-terminal GST; dsDNA, one strand shown
# T10 sequence: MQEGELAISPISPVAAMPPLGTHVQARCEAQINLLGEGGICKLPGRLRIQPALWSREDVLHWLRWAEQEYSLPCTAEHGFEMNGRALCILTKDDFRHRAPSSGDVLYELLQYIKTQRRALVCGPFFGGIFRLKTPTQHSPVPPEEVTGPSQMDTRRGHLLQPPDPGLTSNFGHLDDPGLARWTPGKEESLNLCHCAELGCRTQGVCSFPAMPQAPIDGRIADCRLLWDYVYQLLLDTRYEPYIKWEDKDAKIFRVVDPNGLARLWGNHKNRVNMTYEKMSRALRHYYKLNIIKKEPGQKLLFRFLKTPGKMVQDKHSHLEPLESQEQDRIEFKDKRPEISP
# Procedure, shortened: as §1
# ELF5 = biological target: T11, ELF5 (Homo sapiens, UniProt Q9UKW6-2 1-255); settings: protein: recombinant; tags: N-terminal GST; dsDNA, one strand shown
# T11 sequence: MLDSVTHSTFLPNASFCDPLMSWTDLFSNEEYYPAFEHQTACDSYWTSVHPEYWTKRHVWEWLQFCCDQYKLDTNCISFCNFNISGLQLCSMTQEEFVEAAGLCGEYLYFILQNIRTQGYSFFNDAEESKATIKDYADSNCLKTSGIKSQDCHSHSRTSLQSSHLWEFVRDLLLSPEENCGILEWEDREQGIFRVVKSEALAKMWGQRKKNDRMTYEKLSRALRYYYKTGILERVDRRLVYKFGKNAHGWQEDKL
# Procedure, shortened: as §1
# ETV3 = biological target: T12, ETV3 (Homo sapiens, UniProt P41162-2 1-143); settings: protein: recombinant; tags: N-terminal GST; dsDNA, one strand shown
# T12 sequence: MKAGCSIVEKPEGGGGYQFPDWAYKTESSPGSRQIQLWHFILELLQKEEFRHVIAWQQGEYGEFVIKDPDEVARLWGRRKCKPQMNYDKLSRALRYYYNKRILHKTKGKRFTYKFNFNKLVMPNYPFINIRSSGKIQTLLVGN
# Procedure, shortened: as §1
# ETV6 = ETV6 (Homo sapiens, UniProt P41212 1-452); settings: protein: recombinant; tags: N-terminal GST; dsDNA, one strand shown
# ETV6, sequence (P41212 whole entry): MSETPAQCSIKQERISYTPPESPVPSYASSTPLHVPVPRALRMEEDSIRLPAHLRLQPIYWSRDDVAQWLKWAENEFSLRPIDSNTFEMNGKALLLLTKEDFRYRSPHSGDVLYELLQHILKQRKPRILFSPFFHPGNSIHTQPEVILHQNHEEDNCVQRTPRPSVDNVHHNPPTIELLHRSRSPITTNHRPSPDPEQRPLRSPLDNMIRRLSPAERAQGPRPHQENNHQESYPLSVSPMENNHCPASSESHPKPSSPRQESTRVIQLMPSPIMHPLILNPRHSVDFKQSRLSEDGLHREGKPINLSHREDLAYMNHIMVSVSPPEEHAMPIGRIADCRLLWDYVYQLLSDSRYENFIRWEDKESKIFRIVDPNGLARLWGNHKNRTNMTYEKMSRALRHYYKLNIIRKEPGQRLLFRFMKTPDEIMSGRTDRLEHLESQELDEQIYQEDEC
# Procedure, shortened: as §1
sequence,measurement,setting,value
GCTCGC,binding signal,FEV,"1.42 fold enrichment (6-mer frequency, TF over GST control)"
same,binding signal,ETV5,"1.32 fold enrichment (6-mer frequency, TF over GST control)"
same,binding signal,HSF1,"1.25 fold enrichment (6-mer frequency, TF over GST control)"
same,binding signal,SPIC,"1.44 fold enrichment (6-mer frequency, TF over GST control)"
same,binding signal,ELF4,"1.28 fold enrichment (6-mer frequency, TF over GST control)"
same,binding signal,ELK4,"1.52 fold enrichment (6-mer frequency, TF over GST control)"
same,binding signal,ETV2,"1.17 fold enrichment (6-mer frequency, TF over GST control)"
same,binding signal,ELF3,"1.51 fold enrichment (6-mer frequency, TF over GST control)"
same,binding signal,CRX,"1.12 fold enrichment (6-mer frequency, TF over GST control)"
same,binding signal,ETV1,"1.37 fold enrichment (6-mer frequency, TF over GST control)"
same,binding signal,ERF,"1.36 fold enrichment (6-mer frequency, TF over GST control)"
same,binding signal,ETV3L,"1.35 fold enrichment (6-mer frequency, TF over GST control)"
same,binding signal,ETS2,"1.45 fold enrichment (6-mer frequency, TF over GST control)"
same,binding signal,SPDEF,"1.29 fold enrichment (6-mer frequency, TF over GST control)"
same,binding signal,ETV7,"1.21 fold enrichment (6-mer frequency, TF over GST control)"
same,binding signal,ELF5,"1.31 fold enrichment (6-mer frequency, TF over GST control)"
same,binding signal,ETV3,"1.35 fold enrichment (6-mer frequency, TF over GST control)"
same,binding signal,ETV6,"1.35 fold enrichment (6-mer frequency, TF over GST control)"

# — publication PMC7862700, “An all-to-all approach to the identification of sequence-specific readers for epigenetic DNA modifications on cytosine”
